According to PubChem BioAssay AID1159580 (chemical genetic matrix, 2015):
About 2,000 (36%) of roughly 5,500 compounds were called active. Roughly 18% stayed inconclusive and do not appear here. Cut-off read from the data, not from the text of the source: active = normalized growth mostly below about 0.91 (no sharp cut-off); inconclusive = no clear call, values can overlap the other calls; inactive = mostly above about 0.92. The list shows a part of the results.

Assay: chemical genetic growth profiling, strain panel (AID 1159580);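 note: tested at 20 µM; growth read once vehicle control cultures reached saturation at 30 °C; 1 = growth at the plate median or of vehicle wells; lower values mean less growth of the strain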
Settings: growth OD

Measured: normalized growth

COc1cccc(OC)c1C(=O)N[C@@H]1C(=O)N2[C@@H]1SC(C)(C)[C@@H]2C(=O)O
inactive: S. cerevisiae deletion strains, locus YJR066W, strain TOR1, stronger effect = lower value 0.974 | S. cerevisiae deletion strains, locus YJR075W, strain HOC1, stronger effect = lower value 0.998 | S. cerevisiae deletion strains, locus YKL009W, strain mrt4, stronger effect = lower value 0.946 | S. cerevisiae deletion strains, locus YKL068W, stronger effect = lower value 0.975 | S. cerevisiae deletion strains, locus YKL085W, strain MDH1 (second series), stronger effect = lower value 0.986 | S. cerevisiae deletion strains, locus YKL085W, strain MDH1, stronger effect = lower value 0.986 | S. cerevisiae deletion strains, locus YKL160W, strain elf1, stronger effect = lower value 0.978 | S. cerevisiae deletion strains, locus YKR001C, strain vps1, stronger effect = lower value 0.973 | S. cerevisiae deletion strains, locus YKR026C, strain gcn3, stronger effect = lower value 1 | S. cerevisiae deletion strains, locus YKR091W, strain srl3, stronger effect = lower value 1 | S. cerevisiae deletion strains, locus YLL001W, strain dnm1, stronger effect = lower value 0.963 | S. cerevisiae deletion strains, locus YLL026W, stronger effect = lower value 0.993 | S. cerevisiae deletion strains, locus YLL041C, strain sdh2, stronger effect = lower value 0.994 | S. cerevisiae deletion strains, locus YLR027C, strain aat2, stronger effect = lower value 0.995 | S. cerevisiae deletion strains, locus YLR039C, strain RIC1, stronger effect = lower value 1 | S. cerevisiae deletion strains, locus YLR058C, strain SHM2, stronger effect = lower value 1.01 | S. cerevisiae deletion strains, locus YLR102C, strain apc9, stronger effect = lower value 0.985 | S. cerevisiae deletion strains, locus YLR113W, strain HOG1, stronger effect = lower value 0.982 | S. cerevisiae deletion strains, locus YLR221C, strain rsa3, stronger effect = lower value 1 | S. cerevisiae deletion strains, locus YLR258W, strain gsy2, stronger effect = lower value 0.999 | S. cerevisiae deletion strains, locus YLR262C, strain YPT6 (second series), stronger effect = lower value 1 | S. cerevisiae deletion strains, locus YLR262C, strain YPT6, stronger effect = lower value 1.03 | S. cerevisiae deletion strains, locus YLR268W, strain sec22, stronger effect = lower value 0.993 | S. cerevisiae deletion strains, locus YLR320W, strain mms22, stronger effect = lower value 0.986 | S. cerevisiae deletion strains, locus YLR330W, strain CHS5, stronger effect = lower value 0.993 | S. cerevisiae deletion strains, locus YLR342W, strain FKS1 (second series), stronger effect = lower value 1.03 | S. cerevisiae deletion strains, locus YLR342W, strain FKS1, stronger effect = lower value 0.988 | S. cerevisiae deletion strains, locus YLR357W, strain rsc2, stronger effect = lower value 0.994 | S. cerevisiae deletion strains, locus YLR370C, strain arc18, stronger effect = lower value 1.01 | S. cerevisiae deletion strains, locus YLR371W, strain rom2, stronger effect = lower value 0.993 | S. cerevisiae deletion strains, locus YLR384C, strain iki3, stronger effect = lower value 0.991 | S. cerevisiae deletion strains, locus YLR418C, strain cdc73, stronger effect = lower value 0.996 | S. cerevisiae deletion strains, locus YML016C, strain PPZ1, stronger effect = lower value 1 | S. cerevisiae deletion strains, locus YML032C, strain rad52, stronger effect = lower value 0.991 | S. cerevisiae deletion strains, locus YML120C, strain ndi1, stronger effect = lower value 0.992 | S. cerevisiae deletion strains, locus YML124C, strain tub3, stronger effect = lower value 0.991 | S. cerevisiae deletion strains, locus YMR058W, strain fet3, stronger effect = lower value 1 | S. cerevisiae deletion strains, locus YMR078C, strain ctf18, stronger effect = lower value 0.995 | S. cerevisiae deletion strains, locus YMR125W, strain sto1, stronger effect = lower value 1.02 | S. cerevisiae deletion strains, locus YMR129W, stronger effect = lower value 0.992 | S. cerevisiae deletion strains, locus YMR205C, strain PFK2, stronger effect = lower value 0.991 | S. cerevisiae deletion strains, locus YMR223W, strain ubp8, stronger effect = lower value 1.01 | S. cerevisiae deletion strains, locus YMR231W, strain pep5, stronger effect = lower value 0.997 | S. cerevisiae deletion strains, locus YMR263W, strain SAP30, stronger effect = lower value 0.972 | S. cerevisiae deletion strains, locus YMR307W, strain GAS1, stronger effect = lower value 1.25 | S. cerevisiae deletion strains, locus YNL067W, strain RPL9B, stronger effect = lower value 0.962 | S. cerevisiae deletion strains, locus YNL071W, strain lat1, stronger effect = lower value 1 | S. cerevisiae deletion strains, locus YNL128W, strain TEP1, stronger effect = lower value 0.974 | S. cerevisiae deletion strains, locus YNL153C, strain GIM3, stronger effect = lower value 1.01 | S. cerevisiae deletion strains, locus YNL183C, strain NPR1, stronger effect = lower value 0.971 | S. cerevisiae deletion strains, locus YNL209W, strain ssb2, stronger effect = lower value 1.01 | S. cerevisiae deletion strains, locus YNL233W, strain BNI4, stronger effect = lower value 1.01 | S. cerevisiae deletion strains, locus YNL248C, strain rpa49, stronger effect = lower value 1.01 | S. cerevisiae deletion strains, locus YNL250W, strain rad50, stronger effect = lower value 0.921 | S. cerevisiae deletion strains, locus YNL271C, strain bni1, stronger effect = lower value 0.991 | S. cerevisiae deletion strains, locus YNL298W, strain CLA4, stronger effect = lower value 0.98 | S. cerevisiae deletion strains, locus YNL307C, strain MCK1, stronger effect = lower value 1 | S. cerevisiae deletion strains, locus YNL322C, strain KRE1 (second series), stronger effect = lower value 1.01 | S. cerevisiae deletion strains, locus YNL322C, strain KRE1, stronger effect = lower value 1 | S. cerevisiae deletion strains, locus YNR049C, strain mso1, stronger effect = lower value 0.995 | S. cerevisiae deletion strains, locus YNR052C, strain pop2, stronger effect = lower value 0.987 | S. cerevisiae deletion strains, locus YOL006C, strain TOP1, stronger effect = lower value 1.01 | S. cerevisiae deletion strains, locus YOL012C, strain htz1 0.716 | S. cerevisiae deletion strains, locus YOR001W, strain rrp6, stronger effect = lower value 0.99 | S. cerevisiae deletion strains, locus YOR061W, strain CKA2, stronger effect = lower value 1 | S. cerevisiae deletion strains, locus YOR069W, strain VPS5, stronger effect = lower value 0.999 | S. cerevisiae deletion strains, locus YOR070C, strain gyp1, stronger effect = lower value 1.01 | S. cerevisiae deletion strains, locus YOR080W, strain dia2, stronger effect = lower value 0.99 | S. cerevisiae deletion strains, locus YOR083W, strain WHI5, stronger effect = lower value 0.95 | S. cerevisiae deletion strains, locus YOR106W, strain vam3, stronger effect = lower value 0.994 | S. cerevisiae deletion strains, locus YOR136W, strain idh2, stronger effect = lower value 0.992 | S. cerevisiae deletion strains, locus YOR144C, strain elg1, stronger effect = lower value 0.989 | S. cerevisiae deletion strains, locus YOR184W, strain ser1, stronger effect = lower value 0.996 | S. cerevisiae deletion strains, locus YOR231W, strain MKK1, stronger effect = lower value 0.988 | S. cerevisiae deletion strains, locus YOR265W, strain rbl2, stronger effect = lower value 1 | S. cerevisiae deletion strains, locus YOR270C, strain vph1, stronger effect = lower value 1 | S. cerevisiae deletion strains, locus YOR290C, strain snf2, stronger effect = lower value 1 | S. cerevisiae deletion strains, locus YOR316C, strain cot1, stronger effect = lower value 0.977 | S. cerevisiae deletion strains, locus YPL051W, strain arl3, stronger effect = lower value 0.989 | S. cerevisiae deletion strains, locus YPL055C, strain LGE1, stronger effect = lower value 0.968 | S. cerevisiae deletion strains, locus YPL078C, strain atp4, stronger effect = lower value 0.97 | S. cerevisiae deletion strains, locus YPL106C, strain sse1, stronger effect = lower value 1.03 | S. cerevisiae deletion strains, locus YPL240C, strain hsp82, stronger effect = lower value 0.999 | S. cerevisiae deletion strains, locus YPL241C, strain CIN2, stronger effect = lower value 1 | S. cerevisiae deletion strains, locus YPL256C, strain CLN2, stronger effect = lower value 1.06 | S. cerevisiae deletion strains, locus YPR141C, strain kar3, stronger effect = lower value 0.972 | S. cerevisiae deletion strains, locus YPR163C, strain tif3, stronger effect = lower value 0.987 | S. cerevisiae deletion strains, locus YPR167C, strain met16, stronger effect = lower value 0.979 | S. cerevisiae deletion strains, strain wtn01, stronger effect = lower value 1.01 | S. cerevisiae strains, strain wild type, stronger effect = lower value 1
